# Assay results as given in PMC12215968.
# Target: Ubiquitin-ribosomal protein eS31 fusion protein (UniProt P62979)
# Assay: cross-link between two proteins; cross-linking mass spectrometry
row,Substance,listed as a hit
1,"Ubiquitin-conjugating enzyme E2 K, P61086",yes
2,"Ubiquitin carboxyl-terminal hydrolase 5, P45974",yes
3,"Ubiquitin-conjugating enzyme E2 N, P61088",yes
